# In PubChem BioAssay AID624167 (Sanford-Burnham Center for Chemical Genomics, 2012):
# Test: inhibition of PEG-3 promoter-driven reporter – cell-based, HeLa, luciferase, CREF/GAPDH counter-screen panel, dose response (AID 624167)
# Conditions: CREF/GAPDH counter-screens; run 1, dose range 1, at 100 µM (top of the series)
row,SMILES,inhibition
1,CCCCC(=O)NC(c1ccccc1)c1ccc2cccnc2c1O (stereo not drawn),47.5%
2,CC(C)(C)c1ccc(Cn2c(=O)cnc3ccccc32)cc1,88.2%
3,CC(C)CCCCCCCCCCCCC(=O)NCC(=O)NC1C(O)C(O)C(Nc2ncnc3nc[nH]c23)OC1C(O)CO (stereo not drawn),94.6%
4,O=C(N/N=C/c1c(O)ccc2ccccc12)c1ccc(CO)nc1,-8.84%
5,O=C(O)c1ccc(N/N=C/c2ccc3nccnc3c2)cc1,99%
6,CS(=O)(=O)Nc1cccc(NC(=O)C2Cc3c(-c4ccccc4)ccnc3O2)c1 (stereo not drawn),0.156%
7,Cc1ccc(/C=C2\SC(=S)N(CCCC(=O)NNC(=O)c3ccccc3O)C2=O)cc1,76.4%
8,NC(C(=O)O)C1ON=C(Cl)C1O (stereo not drawn),67%
9,CC(C)CC1C(=O)N(Cc2cn(Cc3ccco3)nn2)CCS(=O)(=O)N1Cc1ccc(-c2ccc(F)cc2)cc1 (stereo not drawn),60.2%
10,COc1ccc(C(NC(C)=O)c2ccc3cccnc3c2O)c(OC)c1 (stereo not drawn),-5.47%
11,O=C(CNC(=O)C(c1ccccc1)c1ccccc1)N/N=C/c1ccc(O)cc1O,30.2%
12,O=[N+]([O-])c1ccc(S(=O)(=O)c2ccccc2)nc1,100%
13,O=C(c1ccco1)N1CCN(C(c2ccccc2Cl)c2nnnn2Cc2cccs2)CC1 (stereo not drawn),69.4%
14,COc1ccc(C(NC(=O)C(C)C)c2ccc3cccnc3c2O)cc1 (stereo not drawn),31.4%
15,CCCC(=O)NC(c1ccc(N(C)C)cc1)c1ccc2cccnc2c1O (stereo not drawn),25.9%
16,COc1cccc(OC)c1C(=O)Nc1cc(C)nn1-c1nc2ccccc2[nH]1,50.8%
17,Cc1cc(C)c2sc(NNC(=O)c3ccc(S(=O)(=O)N4CCc5ccccc5C4)cc3)nc2c1,58.6%

row,SMILES,inhibition
1,CC(C)(C)c1ccc(Oc2ccc(N)cc2)cc1,90.1%
2,O=C(N/N=C/c1sc(N2CCOCC2)nc1-c1ccccc1)c1cccc(S(=O)(=O)N2CCCC2)c1,52%
3,Cc1ccc(OCC(=O)c2cc(C)n(Cc3ccco3)c2C)c([N+](=O)[O-])n1,70.8%
4,O=C(O)c1ccc(N/N=C/c2ccc3c(c2)OCO3)cc1,96.9%
5,O=c1cnnc(N/N=C/c2ccccn2)[nH]1,3.68%
6,COc1ccc(-n2cc(-c3ccccc3)c3c(N4CCOCC4)ncnc32)cc1,87.7%
7,Cc1ccc(/C=C2\SC(=S)N(CCCC(=O)Nc3ccccn3)C2=O)cc1,80.2%
8,CC(=O)c1ccc(-c2cnc3c(NC=O)cc(-c4ccccc4Oc4ccccc4)cn23)cc1,39.3%
9,O=C(Nc1ccccc1)c1nc[nH]c1C(=O)NCCCCCCNC(=O)c1[nH]cnc1C(=O)Nc1ccccc1,-2.1%
10,CCCCCCCn1c(=N)n(CC(=O)c2ccco2)c2ccccc21,92.5%
11,C(=N\Nc1ccc2ccccc2n1)/c1ccc2c(c1)OCCO2,99.5%
12,CC(=O)c1sc2c(c1OC(=O)c1ccc(Cl)cc1Cl)c(=O)n(-c1ccccc1)c(=S)n2-c1ccccc1,85.9%
13,COc1cc(/C=C2\SC(=Nc3ccccc3OC)NC2=O)ccc1O,43.9%
14,O=C(CCl)N1c2ccccc2Sc2ccc3ccccc3c21,100%
15,O=C(CNc1ccccc1)N/N=C/c1c(O)ccc2ccccc12,57%
16,O=C(N/N=C/c1ccc(Cl)c([N+](=O)[O-])c1)c1cc(-c2ccc3c4c(cccc24)CC3)n[nH]1,75.4%
